Test results: PubChem BioAssay AID887 (National Center for Advancing Translational Sciences (NCATS), 2007)
Several values for one entry are separate records, joined by “and”; a condition that tells them apart may be missing. Equal entries are not always repeated. Among all 74,000 compounds or so, about 1,100 (1.5%) were called active. A call without a number means that no potency is given here. Inconclusive results (about 5%) are left out. Only a selection was taken, and actives are over-represented in it overall. A number with no mark means an inactive call. Calls follow the shape of the dose curve; as a rule, active = well fitted inhibition curve with a large enough effect; inconclusive = small, poorly fitted or top-dose-only effect; inactive = no such curve, though single readings can be large or run the other way. Non-standard residues stand in square brackets, D forms with d. Residues, ends and D or L forms follow the SMILES beside them. Groups on a side chain read outwards from the residue. *: point of attachment. X2 = CCC(C)C(N)C1=NC(C(=O)*)CS1; Orn = NCCC[CH](N)C(=O)O

Each compound was assayed against Polyunsaturated fatty acid lipoxygenase ALOX15 (Homo sapiens) (UniProt P16050) (assay: qHTS Assay for Inhibitors of 15-hLO (15-human lipoxygenase)). Conditions: purified 15hLO-1, xylenol orange hydroperoxide absorbance; series mostly up to 57.1 µM.
Method in brief: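 Purified human 15hLO-1 (40 nM final) in 25 mM Hepes pH 7.5, 0.01% Triton X-100 was preincubated with compound 15 min at room temperature, then reacted 6 min with 50 uM arachidonic acid; hydroperoxide detected by Fe-XO, 573/405 nm absorbance ratio.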
Also: nearly all actives have a fitted effect of over 55% in size.
Potency is read from the fitted curve at half-maximal effect.

Chain of Polyunsaturated fatty acid lipoxygenase ALOX15 (Homo sapiens) (P16050 whole entry, looked up): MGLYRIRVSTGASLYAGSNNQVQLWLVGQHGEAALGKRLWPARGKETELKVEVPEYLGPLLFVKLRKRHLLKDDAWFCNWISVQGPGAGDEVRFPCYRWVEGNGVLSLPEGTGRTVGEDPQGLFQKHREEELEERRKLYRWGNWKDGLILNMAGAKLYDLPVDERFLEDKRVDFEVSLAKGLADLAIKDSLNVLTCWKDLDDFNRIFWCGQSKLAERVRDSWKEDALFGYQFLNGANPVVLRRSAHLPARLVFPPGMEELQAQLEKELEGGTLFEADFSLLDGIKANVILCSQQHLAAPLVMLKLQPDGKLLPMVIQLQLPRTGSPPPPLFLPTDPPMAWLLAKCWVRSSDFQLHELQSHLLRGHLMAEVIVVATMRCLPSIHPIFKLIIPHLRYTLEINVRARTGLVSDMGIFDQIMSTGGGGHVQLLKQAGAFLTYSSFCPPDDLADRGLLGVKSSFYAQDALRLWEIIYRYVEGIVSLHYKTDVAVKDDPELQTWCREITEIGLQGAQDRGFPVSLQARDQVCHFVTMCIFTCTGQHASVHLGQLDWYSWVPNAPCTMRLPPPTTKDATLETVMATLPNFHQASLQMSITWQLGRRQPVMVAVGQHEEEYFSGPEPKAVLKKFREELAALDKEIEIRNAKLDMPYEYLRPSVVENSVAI

| Structure (SMILES) | Potency | activity change, negative = inhibition |
| --- | --- | --- |
| CS(=O)(=O)N1CCC2(CC1)CN(Cc1ccccc1)C2 | – | inactive |
| CC1(C)OC2CO[C@]3(COS(N)(=O)=O)OC(C)(C)OC3C2O1 (stereo partly drawn) | – | inactive |
| C/C(O)=C\c1nc(=O)c2c(C)cc(C)nc2n1-c1ccccc1 | – | inactive |
| COc1ccc(-c2nnc(SC(C)C#N)o2)cc1 (stereo not drawn) | – | inactive |
| Cc1cnc(CNc2cc(-c3c(C)noc3C)ncn2)cn1 | – | inactive |
| CC(C)C(c1nnnn1CCc1ccccc1)N1CCN(C(=O)c2ccco2)CC1 (stereo not drawn) | – | inactive |
| Nc1nnc(SCCN2C(=O)c3ccccc3S2(=O)=O)s1 | – | inactive |
| C=CCSc1nc2c(c(=O)[nH]1)C(C(C)C)C(C#N)=C(N)O2 (stereo not drawn) | – | inactive |
| O=C(NCc1ccccn1)c1ccc2nc(-c3ccco3)c(-c3ccco3)nc2c1 | 3.16 µM (active) | – |
| O=C(NCCc1ccc2c(c1)OCCO2)c1cc2ccccc2o1 | – | inactive |
| Nc1nc2c(nc(Cl)n2C2OC(CO)C(O)C2O)c(=O)[nH]1 (stereo not drawn) | – | inactive |
| Cc1ccc(C2CC(c3cccc(C)c3)n3nc(N)nc3N2)cc1 (stereo not drawn) | – | inactive |
| Nc1ncn(C2OC(CO)C(O)C2O)c(=O)n1 (stereo not drawn) | – | inactive |
| CC(=O)OCC(=O)[C@@]1(O)CCC2C3CCC4=CC(=O)CC[C@]4(C)C3C(=O)C[C@]21C (stereo partly drawn) | – | inactive |
| Oc1ccc2c(c1)OCC1c3cc4c(cc3OC21)OCO4 (stereo not drawn) | – | inactive |
| COc1ccc(C(=O)NC(=O)CSc2nnc(-c3ccco3)n2-c2ccccc2)cc1 | – | inactive |
| c1ccc(CSc2nnc(-c3ccco3)n2Cc2ccccc2)cc1 | – | inactive |
| COc1ccc(OC)c(Nc2nc(-c3ccc(O)c(O)c3)cs2)c1 | 0.126 µM (active) | – |
| CC(C)=CCC/C(C)=C/CC/C(C)=C/CC/C(C)=C/CO | – | inactive |
| CC(C)=CCC/C(C)=C/CO/N=C1/C[C@@H](O)[C@@H](O)[C@@H]2[C@@H]3C(=O)N(C(C)(C)C)C(=O)[C@H]3CC[C@H]12 | – | -9.71% [at 11.4 µM] |
| COc1ccc(OCc2ccc(-c3nc4ccccc4c(=O)n3N)o2)cc1 | – | inactive |
| COC(=O)Cc1csc(Nc2c(C)n(C)n(-c3ccccc3)c2=O)n1 | – | inactive |

| Structure (SMILES) | Potency | activity change, negative = inhibition |
| --- | --- | --- |
| CN(C)CCCCNC(=O)c1ccc(Cc2nc3ccccc3[nH]2)cc1 | – | inactive |
| COC(=O)[C@@H]1CC[C@H](C)[C@@H](c2ccc(C)cc2)N1C(=O)c1ccc(/C=N\OC[C@@H](O)COCc2ccco2)cc1 | – | -2.65% [at 11.4 µM] |
| CCOC(=O)N1CCN(CC(=O)Nc2cc(C)nn2-c2nc3ccccc3s2)CC1 | – | inactive |
| Nc1ncnc2c1ncn2C1CC(O)C(CO)O1 (stereo not drawn) | – | inactive |
| c1ccc(CSc2nnc(-c3ccco3)c(-c3ccco3)n2)cc1 | 6.31 µM (active) | – |
| CC1(C)OC(C(O)(c2ccccc2)c2ccccc2)C(C(O)(c2ccccc2)c2ccccc2)O1 (stereo not drawn) | – | 14.5% [at 11.4 µM] |
| C[C@@H](c1ccccc1)N1C(=O)[C@H]2[C@H]3[C@H](O)[C@H](O)C/C(=N/OC[C@@H](O)COCc4ccco4)[C@@H]3CC[C@@H]2C1=O | – | 0.315% [at 11.4 µM] |
| CCCCCCCCCc1ccc(OCCOCCOCCOCCOCCOCCOCCOCCOCCO)cc1 | – | inactive |
| CC(C)CN1CCc2nc(-c3ccccc3)c3c(c2C1)COC(C)C3 (stereo not drawn) | – | -12.9% [at 11.4 µM] |
| CCCCc1nc2ccccc2c(NC(=O)CN2CCN(C)CC2)c1CCC | 15.8 µM (active) | – |
| CC1(C)C=CC(=O)[C@]2(C)C1CC(=O)[C@]1(C)C2CC[C@@]2(C)C(c3ccoc3)OC(=O)C3OC321 (stereo partly drawn) | – | inactive |
| CSc1sc(C)cc1C1C(C#N)=C(N)N(c2cccnc2)C2=C1C(=O)CCC2 (stereo not drawn) | 15.8 µM (active) | – |
| CCOC(=O)c1sc(=S)n2c1[nH]c(=O)c1ccc(C(=O)OC)cc12 | 10 µM (active) | – |
| COC(=O)C1=C(C)Nc2ncnn2C1c1ccco1 (stereo not drawn) | – | inactive |
| Nc1cc(=O)nc(SCc2ccccc2)n1Cc1ccco1 | – | inactive |
| CC1OC(OCC2OC(Oc3c(-c4ccc(O)c(O)c4)oc4cc(O)cc(O)c4c3=O)C(O)C(O)C2O)[C@@H](O)C(O)C1O (stereo partly drawn) | – | inactive |
| COc1ccc(C2CC(=O)c3c(O)cc(OC4OC(COC5OC(C)C(O)C(O)C5O)C(O)C(O)C4O)cc3O2)cc1O (stereo not drawn) | – | inactive |
| CN1CCC(CNC(=O)c2ccc(-n3c(=O)c(=O)[nH]c4ccccc43)cc2)CC1 | – | inactive |
| CN(C(=O)CN(CCO)CC(=O)N(C)C(C)(C)Cc1ccccc1)C(C)(C)Cc1ccccc1 | – | inactive |
| COc1ccccc1OCCNCC(O)COc1cccc2[nH]c3ccccc3c12 (stereo not drawn) | – | inactive |
| COc1c(C)cccc1C(=O)Nc1cc(Cl)ccc1N1CCOCC1 | – | inactive |
| COc1ccc2[nH]cc(CCNc3ncnc4ccc(-c5ccc(C(=O)N(C)C)cc5)cc34)c2c1 | – | inactive |

| Structure (SMILES) | Potency | activity change, negative = inhibition |
| --- | --- | --- |
| C=CCn1c(=O)c2ccccc2n2c(SCC(=O)N3CCCc4ccccc43)nnc12 | – | inactive |
| COc1ccc(/C=C/NC(=O)c2ccc(OC)cc2)cc1 | – | -5.84% [at 11.4 µM] |
| CC(C)OC(=O)C(C#N)c1nc2ccccc2nc1N1CCN(Cc2ccccc2)CC1 (stereo not drawn) | – | inactive |
| CC1O[C@@H](Oc2c(-c3ccc(O)c(O)c3)oc3cc(O)cc(O)c3c2=O)C(O)C(O)C1O (stereo partly drawn) | – | inactive |
| O=C(Nn1cnc2ccccc2c1=O)c1ccc(F)cc1Cl | – | inactive |
| COC(=O)C(C(=O)OC)[C@@H]1CCCC(=O)C1 | – | 14.4% [at 11.4 µM] |
| COc1cc(OC)c2c(c1Cl)OC1(C2=O)C(O)=CC(=O)CC1C (stereo not drawn) | – | inactive |
| CC(=O)Oc1c2c(c3c(c1CC=C(C)C)O[C@@]14C(=CC5CC1C(C)(C)OC4(C/C=C(\C)C(=O)O)C5=O)C3=O)OC(C)(CCC=C(C)C)C=C2 (stereo partly drawn) | – | inactive |
| O=C1C[C@@H](O)[C@@H](O)[C@H]2[C@@H]3C(=O)N(Cc4ccc5c(c4)OCO5)C(=O)[C@@H]3CC[C@H]12 | – | 6.76% [at 11.4 µM] and -0.286% [at 11.4 µM] |
| CCn1c(SCC(=O)NCC2CCCO2)nc2cc(S(=O)(=O)N3CCCCC3)ccc21 (stereo not drawn) | – | inactive |
| CC(C)(O)CCC(O)[C@@](C)(O)C1CC[C@]2(O)C3=CC(=O)C4CC(O)C(O)C[C@]4(C)C3CC[C@]12C (stereo partly drawn) | – | inactive |
| Cc1nc2ccccc2c(=O)n1CCCn1ccnc1 | – | inactive |
| N#Cc1c(N)sc2c1CCN(C(=O)OCc1ccccc1)C2 | 15.8 µM (active) | – |
| Cc1cccc(-n2c(N)c(C(=O)N3CCN(C)CC3)sc2=S)c1 | – | inactive |
| CO/N=C\[C@@H](C)[C@H](OCc1ccccc1)C(C)C | – | 6.43% [at 11.4 µM] |
| CC(C)N(CCNC(=O)c1ccc(-n2c(=O)c(=O)[nH]c3ccccc32)cc1)C(C)C | – | inactive |
| Cc1c(O)cc(O)c2c(=O)c(-c3ccc(O)cc3)coc12 | – | inactive |
| Cc1cc(C(=O)Nc2c(C)n(C)n(-c3ccccc3)c2=O)cs1 | 1.58 µM (active) | – |
| CCCN(C/C=C\I)[C@@H]1CCc2cccc(O)c2C1 | – | inactive |
| COCCCNC(=O)CSc1nc2ccc(N3CCOCC3)cc2c(=O)n1CCc1ccccc1 | – | inactive |
| C=C(C)C1CC=C(CO)CC1 (stereo not drawn) | 12.6 µM (active) | – |
| O=C(OCc1cc2ccccc2[nH]c1=O)c1cccnc1 | – | inactive |

| Structure (SMILES) | Potency | activity change, negative = inhibition |
| --- | --- | --- |
| Oc1cc(O)c2c(c1)OC(c1ccc(O)c(O)c1)C(O)C2 (stereo not drawn) | 12.6 µM (active) | – |
| Cc1ccc(C)c(NC(=O)CSc2nnc(Cc3cccn3C)n2-c2ccc(F)cc2)c1 | – | inactive |
| COCCCn1c(CCC(=O)O)ccc1-c1ccc(F)cc1 | 15.8 µM (active) | – |
| C[C@H]1CC[C@H](C(=O)O)N[C@@H]1c1ccc(C#Cc2ccccc2)cc1 | – | -4.38% [at 11.4 µM] |
| CC(=O)OC1CCC2(O)CC1(C)CCC1C2CC1(C)C (stereo not drawn) | – | inactive |
| Cc1cc(C(=O)O)ccc1[N+](=O)[O-] | – | inactive |
| CC(C)[C@@H](OCc1ccccc1)[C@H](C)/C=N\OC[C@@H](C)[C@H](OCc1ccccc1)C(C)C | – | -0.92% [at 11.4 µM] |
| COC(=O)[C@@H]1CC[C@H](C)[C@@H](c2ccc(C)cc2)N1C(=O)c1ccc(/C=N\O[C@@H](C)c2cn([C@H](CO)Cc3ccccc3)nn2)cc1 | – | -7.8% [at 11.4 µM] and 0.419% [at 11.4 µM] |
| COC(=O)c1ccc2c(=O)n(CC3CCCO3)c(=S)[nH]c2c1 (stereo not drawn) | – | inactive |
| O=C(Nc1cc(N2CCOCC2)ncn1)NC1(C(F)(F)F)Oc2ccc(Cl)cc2O1 (stereo not drawn) | 5.01 µM (active) | – |
| CCC(C)C(N)C1=NC(C(=O)NC(CC(C)C)C(=O)NC(CCC(=O)O)C(=O)NC(C(=O)NCCCCC2NC(=O)C(CC(N)=O)NC(=O)C(CC(=O)O)NC(=O)C(Cc3cnc[nH]3)NC(=O)C(Cc3ccccc3)NC(=O)C(C(C)CC)NC(=O)C(CCCN)NC2=O)C(C)CC)CS1 (stereo not drawn) (cyclo(DNK([Ile-Glu-Leu-X2])[Orn]IFH); configuration not given here) | – | inactive |
| CCCc1[nH]nc2c1C(c1ccc(Br)s1)C(C#N)=C(N)O2 (stereo not drawn) | 15.8 µM (active) | – |
| COCCCNC(=O)c1c(F)c(F)c(F)c(F)c1F | – | inactive |
| Cc1csc(-c2nc3ccccc3n2C)n1 | – | -12.9% [at 25.6 µM] |
| N#Cc1ccccc1-n1c(N)c(C(=O)N2CCCC2)sc1=S | 20 µM (active) | – |
| COc1cc(C(=O)Nc2oc(-c3ccccc3)c(-c3ccccc3)c2C#N)cc(OC)c1OC | – | inactive |
| c1ccc(Oc2ccccc2)cc1 | – | inactive |
| CC1CC[C@@]23CCC4(C)[C@@]5(C)CCC6C(C)(C)C(O)CC[C@@]6(C)C5C=C[C@@]4(OC2=O)C3C1C (stereo partly drawn) | – | inactive |
| CCCc1[nH]nc2c1C(c1ccc(OC(=O)c3ccco3)cc1)C(C#N)=C(N)O2 (stereo not drawn) | – | inactive |
| CCN(CC)c1ccc2oc(=O)c(C)nc2c1 | 25.1 µM (active) | – |
| COC(=O)C1=C(C)N(Cc2ccccc2)C2=C3C(=O)N(c4ccccc4)C(=O)C3[C@@](O)(C(=O)OC)C(=O)N2C1c1ccccc1 (stereo partly drawn) | – | 4.96% [at 11.4 µM] and 4.92% [at 11.4 µM] |
| CCCSC1=C(C#N)C(c2ccccc2C)C(C(=O)OC)C(=O)N1 (stereo not drawn) | 12.6 µM (active) | – |
